# Screening results from PubChem BioAssay.
# DAX1 inh-1 – DAX1 (NR0B1) inhibitors on StAR promoter, primary screen, cell-based, luminescence, SF-1 (NR5A1), full-length DAX-1. HEK293T StAR-luciferase reporter, SF-1/DAX-1 repression relief. inhibition, % at 6.8 µM. 370,000 compounds, 1.1% hits. AID 652010, 2013;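 active means inhibition above the mean over all tested compounds plus 3 SD, cut at about 3.6% in these data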;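 further: higher inhibition means more luminescence from relief of DAX-1 repression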
# ssDAF-12 act – S. stercoralis DAF-12 nuclear receptor activators, primary screen, cell-based, luminescence, HEK293, GRIP1 co-expression, lit1-tk-luc; HEK293 ssDAF-12/GRIP1 lit1-tk-luc reporter; % of 3 µM dafachronic acid response; 370,000 compounds, 1% hits; activation, % at 6.8 µM; Nuclear hormone receptor DAF-12 (Strongyloides stercoralis);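 active means activation above the mean over all tested compounds plus 3 SD, cut at about 0.9% in these data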
# DAX1 inh-2 – DAX1 (NR0B1) inhibitors, primary screen, cell-based, HEK293, Gal4-DAX1, luciferase luminescence; HEK293 Gal4-DAX1 luciferase reporter; 340,000 compounds, 0.99% hits; inhibition, % at 6.75 µM; AID 504766, 2011;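 active means inhibition above the mean over all tested compounds plus 3 SD, cut at about 4.2% in these data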;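 further: inhibition shows as a rise in luminescence from relieved DAX1 repression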
# Target sequence (P51843 207-470 limits assumed): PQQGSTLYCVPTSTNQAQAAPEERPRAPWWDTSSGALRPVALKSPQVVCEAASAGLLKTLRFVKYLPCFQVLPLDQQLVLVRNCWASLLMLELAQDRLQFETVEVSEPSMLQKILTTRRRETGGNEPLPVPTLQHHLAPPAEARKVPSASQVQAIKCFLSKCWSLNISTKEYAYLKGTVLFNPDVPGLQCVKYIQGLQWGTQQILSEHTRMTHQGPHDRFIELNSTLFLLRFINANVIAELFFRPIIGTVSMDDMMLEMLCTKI
# hcDAF-12 act – H. contortus DAF-12 nuclear receptor activators, primary screen, cell-based, luminescence, HEK293, lit1-tk-luc reporter; HEK293 hcDAF-12 lit1-tk-luc reporter; 0% DMSO, 100% Δ7-dafachronic acid; activation, % at 6.8 µM; 370,000 compounds, 1.4% hits;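 active means activation above the mean of all tested compounds plus 3 SD, cut at about 5.5% in these data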
# hgDAF-12 ag – H. glycines DAF-12 receptor agonists, primary screen, cell-based, luminescence, HEK293, GAL4 fusion, UAS-luciferase; activation, % at 6.8 µM; HEK293 GAL4-hgDAF12 UAS-luciferase reporter, agonist luminescence; normalized to butyrate control; 370,000 compounds, 1.8% hits;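 active means activation above a cutoff set at the mean of all screened compounds plus 3 SD, cut at about 10% in these data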
# Hits are given with their value; i = inactive; nt = no result given. A selection: hits, their analogues and other compounds. The true share with any hit is near 4.1%.
SMILES,DAX1 inh-1,ssDAF-12 act,DAX1 inh-2,hcDAF-12 act,hgDAF-12 ag
COc1ccc2nc(Nc3nc(C)c(C(C)=O)s3)sc2c1,i,i,i,i,13
Cc1cc(OC(=O)c2cc([N+](=O)[O-])ccc2Cl)c([N+](=O)[O-])c(=O)[nH]1,i,i,i,i,i
Cc1ccccc1C(=O)NC=C1C(=O)OC(C)(C)OC1=O,i,i,4.2,i,i
NC(=O)c1ccccc1NC(=O)CN1CCOCC1,i,i,4.3,i,i
Cc1ccc2nc(/C(C#N)=C/c3ccccc3C(=O)O)[nH]c2c1,i,1.0,8.4,i,i
COc1ccccc1Oc1nc2ccccn2c(=O)c1/C=C(\C#N)C(=O)Nc1c(C)n(C)n(-c2ccccc2)c1=O,i,i,4.8,i,i
COc1cc(OC)c(NC2c3ccccc3C(=O)N2c2cc(C)ccn2)cc1Cl (stereo not drawn),3.6,i,i,i,12
O=C(Nc1ccccc1F)Nc1cccc2ccc(O)cc12,i,i,i,6.2,i
COC(=O)[C@]12C[C@H](CC(=O)NCc3cccc(C(F)(F)F)c3)C(=O)N(Cc3cccc4ccccc34)C1=C[C@H](COCc1ccccc1)O[C@@H]2C,i,i,nt,i,i
CC1(C)CC(=O)C=C(c2ccc(COC(=O)c3ccc(Br)cc3)cc2)C1=O,i,i,nt,i,i
COc1ccccc1NC(=O)/C=C\c1ccco1,i,i,i,5.6,i
Cc1cc(C(=O)NN=Cc2cccc(O)c2)n[nH]1,i,i,nt,i,i
O=C(NCCc1ccccc1)OCc1cn(Cc2ccccc2F)nn1,i,i,nt,i,i
CC(C)C(OC(=O)c1cccs1)C(=O)NCc1ccccc1 (stereo not drawn),i,i,i,i,i
O=C(CN1C(=O)CCC1=O)Nc1nc(-c2ccccn2)cs1,i,i,i,i,i
COc1ccc(CC(=O)NNC(=O)c2nn(Cc3ccccc3)c(=O)c3ccccc23)cc1OC,i,i,5.1,i,i
CCCCN=C(N)NC(=O)OCc1ccccc1,i,i,nt,i,i
COc1cccc(S(=O)(=O)N(C)C[C@@H]2OCc3cnnn3CCCC(=O)N([C@@H](C)CO)C[C@H]2C)c1,i,i,i,i,i
OC1CCC2CN3CCc4c([nH]c5ccccc45)C3CC2C1 (stereo not drawn),i,i,nt,i,i
COCc1c(C(=O)OCC(=O)NCc2ccco2)oc2ccccc12,i,i,i,i,i
COC(=O)c1ccc(N=Cc2c(-c3ccccc3)[nH][nH]c2=O)cc1,i,1.5,i,i,i
COc1ccc(NC(=O)c2cc3c(C)nn(-c4ccccc4)c3s2)cc1,i,i,nt,i,i
Cc1cc(C)n(/N=C/c2c[nH]c3ccccc23)c(=O)c1,i,i,i,6.5,i
CCc1ccc2nc(N)sc2c1,i,i,6.4,i,11
NC(=O)NC(=O)COC(=O)c1ccc2noc(-c3ccccc3)c2c1,i,i,i,i,12.2
SMILES,DAX1 inh-1,ssDAF-12 act,DAX1 inh-2,hcDAF-12 act,hgDAF-12 ag
Cc1c(N2C(=O)c3ccc(Br)cc3C2=O)c(=O)n(-c2ccccc2)n1C,i,i,5.4,i,i
CCN(CC)C(=O)CC[C@H]1CC[C@]2(CCCN(C(=O)c3ccccc3)C2)O1,i,i,nt,i,i
N#Cc1ccc(OC[C@@H](O)CN2CCC(C(O)(c3ccccc3)c3ccccc3)CC2)cc1F,i,i,nt,i,i
COc1ccc(NC(=O)CSCC(=O)NCc2ccco2)cc1,4.3,i,i,i,i
O=C(Nc1ccc(C(=O)O)cc1)/C(=C\c1ccc([N+](=O)[O-])cc1)NC(=O)c1ccco1,i,i,4.3,i,i
Fc1cccc(/C=N/Nc2ccccn2)c1,i,i,i,i,i
O=C(NNC(=O)c1ccccc1F)c1cccc(-n2cccc2)c1,3.7,i,i,i,i
COc1cccc(CN2CCN(Cc3cc(OC)c(OC)c(OC)c3)CC2)c1OC,i,1.3,i,i,i
